Assay results as given in PubChem BioAssay AID720541 (National Center for Advancing Translational Sciences (NCATS), 2013).
In all, about 1,300 compounds went through this assay and about 420 (32%) were called active. About 32% were inconclusive and are not listed. Calls follow the shape of the dose curve; as a rule, active = well fitted inhibition curve with a large enough effect; inconclusive = small, poorly fitted or top-dose-only effect; inactive = no such curve, though single readings can be large or run the other way. This is one part of the list.

Each molecule was assayed against C-terminal-binding protein 1 (Homo sapiens) (UniProt Q13363) (assay: qHTS for Inhibitors of the Phosphatase Activity of Eya2: Carboxyl-terminal binding protein (CtBP) Counterscreen for Cherry-picked Compounds). Details: purified protein-protein binding, AlphaScreen, 3 h; series mostly up to 46.1 µM.
Procedure, shortened: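 Cherry-picked compounds (final 2.5 nM–46 uM) were incubated 2 h at RT with 25 nM CtBP-6xHIS and 25 nM GST-E1A. Alpha beads (20 ug/mL) were then added for 1 h, light-protected; DMSO and E1A peptide inhibitor wells set the normalization.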
Also: nearly all actives have a fitted effect of over 65% in size.
Potency is read from the fitted curve at half-maximal effect.

| SMILES | Potency |
| --- | --- |
| CCc1nnc(NS(=O)(=O)c2ccc(NCc3cc(Cl)cc(Cl)c3O)cc2)s1 | 4.26 µM (active) |
| Cc1cc(C)c(C#N)c(Sc2nnnn2-c2ccccc2)n1 | inactive |
| Cc1cn2c(nc(=O)c3cccnc32)s1 | 12 µM (active) |
| c1ccc(CSc2ccc3nnc(-c4ccccn4)n3n2)cc1 | 13.5 µM (active) |
| Cc1nc2ncccn2c1-c1csc(Nc2ccccc2)n1 | 2.39 µM (active) |
| COc1ccc(-c2nnc(NC(=O)c3ccc(S(=O)(=O)N(C)CC4CCCO4)cc3)o2)c(OC)c1 (stereo not drawn) | 16.9 µM (active) |
| CN(C)c1ccc(N=Nc2ccnc3ccccc23)cc1 | 2.13 µM (active) |
| O=C1C(Nc2cccc(O)c2)=C(N2CCCCC2)C(=O)c2ccccc21 | 19 µM (active) |
| CN(C)c1ccc(NC(=O)CC(NCc2ccccn2)C(=O)O)cc1 (stereo not drawn) | 1.07 µM (active) |
| Cn1c(N)c(C(=O)CSc2nnc(NC3CCCCC3)s2)c(=O)n(C)c1=O | inactive |
| Cc1ccc(C(=O)Oc2ccc(N3C(=O)CCC3=O)c(C)c2)cc1 | inactive |
| C=CCn1c(C)cc(C(=O)COc2ccc(N(C)S(=O)(=O)c3ccc(NC(C)=O)cc3)cc2)c1C | inactive |
| Oc1c(C(Nc2nc3ccccc3s2)c2ccco2)ccc2cccnc12 (stereo not drawn) | 6.75 µM (active) |
| COc1ccc(CC(CC(=O)O)C(=O)Nc2ccc(Cl)c(Cl)c2)cc1 (stereo not drawn) | inactive |
| CCCOc1ccc(C2C3=C(Nc4nc(N)[nH]c(=O)c42)c2ccccc2C3=O)cc1 (stereo not drawn) | 3.79 µM (active) |
| COC(=O)c1c(-c2ccc3ccccc3c2)csc1NC(=O)Cc1ccc(OC)c(OC)c1 | inactive |
| N[C@@H](Cc1cnc[nH]1)C(=O)Nc1ccc2ccccc2c1 | 19 µM (active) |
| O=C(Oc1ccc(-c2nnco2)cc1)c1ccco1 | inactive |
| Cc1ccc(O)c(C(=O)c2cnc3c(c2)c(-c2ccc(F)cc2)c(C#N)c(=O)n3C)c1 | inactive |
| C[C@H](CCC(=O)NCC(=O)O)[C@H]1CC[C@H]2[C@@H]3[C@H](O)C[C@@H]4C[C@H](O)CC[C@]4(C)[C@H]3C[C@H](O)[C@]12C | inactive |
| CCC(=O)NC(c1ccc(OC)c(OC)c1)c1cc(Cl)c2cccnc2c1O (stereo not drawn) | 1.69 µM (active) |

| SMILES | Potency |
| --- | --- |
| COc1ccc(N2CCN(C(=O)Cc3ccc(Cl)cc3)CC2)cc1 | inactive |
| Cc1ccc(-c2csc(N3CCN(CCCn4c(C(F)(F)F)nc5ccccc54)CC3)n2)cc1 | inactive |
| Cc1c(CC(=O)NCC(=O)O)c(=O)oc2cc3occ(-c4ccccc4)c3cc12 | 13.5 µM (active) |
| Cc1ccc(-c2nnc(Nc3ccc4c(c3)OCO4)c3ccccc23)cc1S(N)(=O)=O | inactive |
| Cn1c(=O)c2[nH]c(COc3ccccc3)nc2n(C)c1=O | inactive |
| O=S(=O)(NCCSCc1ccc(Cl)c(Cl)c1)c1ccc2c(c1)OCCO2 | inactive |
| O=C(CSc1ccc(-c2ccccn2)nn1)N1CCCC1 | 8.49 µM (active) |
| CN(C)C(C)(C)C#CC(O)(c1ccccc1)c1ccccc1 | inactive |
| Fc1ccc(-c2ccc(CNCc3ccccn3)o2)cc1 | 15.1 µM (active) |
| Cc1cc(C)c2c(/C=C/c3ccc(N(C)C)cc3)ccnc2c1 | 13.5 µM (active) |
| O=c1oc(-c2ccco2)nc2ccccc12 | 13.5 µM (active) |
| O=C(NCc1ccc2c3c(cccc13)C(=O)N2)c1cccs1 | inactive |
| O=C(CSc1ncn[nH]1)N1N=C(c2ccc(Cl)cc2)CC1c1ccco1 (stereo not drawn) | inactive |
| O=C(CCS(=O)(=O)c1ccc(F)cc1)Nc1nc(-c2ccccn2)cs1 | 8.49 µM (active) |
| CC(C(=O)c1ccc(Br)cc1)[n+]1cccc2ccccc21 (stereo not drawn) | inactive |
| CS(=O)(=O)n1nc(OC(=O)c2cccs2)cc1N | inactive |
| COc1cccc(N2CCN(c3ccc4nnc(CCC(=O)Nc5cccc(C(C)=O)c5)n4n3)CC2)c1 | inactive |
| CCn1cc(C(=O)OCC(=O)c2cc(C)n(-c3ccccc3F)c2C)c(=O)c2ccc(C)nc21 | 16.9 µM (active) |
| CCOCCCNC(=O)c1cc2sc(Cl)cc2n1CC | inactive |
| Nc1nc2c(c(=O)[nH]1)C(c1cccc3ccccc13)C1=C(N2)c2ccccc2C1=O (stereo not drawn) | 4.26 µM (active) |
| COc1ccc(CCn2c(=N)c(C(=O)NCc3ccco3)cc3c(=O)n4ccccc4nc32)cc1OC | 9.53 µM (active) |

| SMILES | Potency |
| --- | --- |
| O=C(O)c1ccc2nc(-c3ccco3)c(-c3ccco3)nc2c1 | 7.57 µM (active) |
| CN(C)CCNc1ccc2nnn3c4ccc(O)cc4c(=O)c1c23 | 1.2 µM (active) |
| O=C(Nc1cc([N+](=O)[O-])ccc1O)c1cccc(C(=O)Nc2cc([N+](=O)[O-])ccc2O)c1 | 6.01 µM (active) |
| CCc1nc2ccc(C(=O)NCCCN(C)C)cn2c1N(C)Cc1ccc(OC)cc1 | inactive |
| O=[N+]([O-])c1ccc([N+](=O)[O-])c(Nc2ccc(N3CCOCC3)cc2)c1 | inactive |
| COc1ccc(N(CC(=O)Nc2cccc(C(C)=O)c2)S(=O)(=O)c2ccc(NC(C)=O)cc2)cc1 | inactive |
| CCn1c2ccccc2c2cc(NC(=O)COC(=O)c3ccc(NC(=O)CC#N)cc3)ccc21 | inactive |
| CCN(CC)S(=O)(=O)c1cc(OC)ccc1N=Nc1ccc(O)c2ncccc12 | inactive |
| CCOC(=O)Cc1nnc(NC(=O)C(CC)Sc2nnc3c4ccccc4n(C)c3n2)s1 (stereo not drawn) | 13.5 µM (active) |
| Cc1cc(NC(=O)c2cccs2)cc(-c2nc3ncccc3o2)c1O | inactive |
| O=C1C(NS(=O)(=O)c2cccs2)=C(N2CCN(Cc3ccccc3)CC2)C(=O)c2ccccc21 | 10.7 µM (active) |
| CN1/C(=C\C=C2/SC(=S)NC2=O)C(C)(C)c2ccccc21 | 12 µM (active) |
| OC(COc1ccc2cc(Br)ccc2c1)Cn1ccnc1 (stereo not drawn) | inactive |
| COc1ccc(S(=O)(=O)N2CCOCC2)cc1C(=O)Nc1cccc(C(=O)NC2CC2)c1 | 15.1 µM (active) |
| O=C(O)c1ccc(Nc2nc(-c3ccccc3)nc3ccccc23)cc1 | 9.53 µM (active) |
| COc1ccc(S(=O)(=O)N2CCCCC2)cc1NC(=O)c1[nH]c(C)c(C(C)=O)c1C | inactive |
| CCCCn1nc(C(=O)Nc2ccc3c(c2)OCO3)c2ccccc2c1=O | 15.1 µM (active) |
| CNC(=O)c1cc2c(cn1)[nH]c1ccccc12 | inactive |
| CCN(CC)c1ccc(NC(=O)c2ccc3c(c2)c(C)c(C)n3C)cc1 | 10.7 µM (active) |
| Cc1ccc(NC(=O)CN2C(=O)S/C(=C\c3cc(Cl)c(OCC(=O)O)c(Cl)c3)C2=O)cc1 | 15.1 µM (active) |
| CC(C)(C)NC(=O)c1cccc(NC(=O)c2ccc(NC(=O)c3ccco3)cc2)c1 | inactive |
